Data published in the supplement of paper PMC6953052.
Structures can show the parent of a compound that is named as a salt. Over roughly 1,700 compounds, “fraction of GFP-LC3-positive cells (≥5 vesicles/cell)” has its median near 0.058; the highest 2% begin near 0.59. The list comes from a sample in which the highest values are over-represented; it also holds similar structures and randomly drawn compounds.

Each compound was assayed on CbCln3 +/+ GFP-LC3 cerebellar neuronal cells (assay: fraction of GFP-LC3-positive cells (≥5 vesicles/cell); higher = more autophagosome accumulation).
In short: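 In 384-well plates at 2 × 10^3 cells per well, GFP-LC3-expressing wild-type or mutant CbCln3 cerebellar cells took ~50 nL of compound in DMSO by pin transfer, in duplicate, for 24 h at 33 °C. Staining with Hoechst 33342 and LysoTracker Red over the final 30 min preceded fixation in 3.2% PFA and imaging of three fields per well at 10×. CellProfiler then counted GFP-LC3 vesicles in each cell, and out-of-focus images were dropped before the fraction of cells with 5 or more vesicles was averaged over duplicates.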

SMILES | fraction of GFP-LC3-positive cells
N#CC(C#N)=Cc1ccc(O)c(O)c1 | 0.094
N#CC(C#N)=Cc1cc(O)c(O)c(O)c1 | 0.0475
CC(C)(C)c1cc(C=C(C#N)C#N)cc(C(C)(C)C)c1O | 0.357
CC(C)(C)c1cc(C=C(C#N)C#N)cc(C(C)(C)C)c1O [tyrphostin 9] | 0.67
CCN(CC)C(=O)N[C@H]1C[C@@H]2c3cccc4[nH]cc(c34)C[C@H]2N(C)C1.O=C(O)/C=C\C(=O)O [S(-)-terguride hydrogen maleate] | 0.0461
CC(C)[C@]12O[C@H]1[C@@H]1O[C@]13[C@]1(O[C@H]1C[C@H]1C4=C(CC[C@@]13C)C(=O)OC4)[C@@H]2O [Triptolide] | 0.268
Cl.NCCc1c[nH]c2ccc(O)cc12 [Serotonin hydrochloride] | 0.0685
C#CCN(C)[C@H](C)Cc1ccccc1.Cl [Selegiline hydrochloride] | 0.0621
C[N+]1(C)CCCC(OC(=O)C(O)(c2ccccc2)c2ccccc2)C1.[Br-] (stereo not drawn) [Mepenzolate bromide] | 0.0681
COc1cc2c(c(OC)c1OC)-c1ccc(OC)c(=O)cc1[C@@H](NC(C)=O)CC2 [Colchicine] | 0.778
COc1cc2c(c(OC)c1OC)-c1ccc(O)c(=O)cc1[C@@H](N)CC2 [Trimethylcolchicinic acid] | 0.0619
COC1=C[C@@H]2C3=C([C@@H]2C1=O)[C@@H](NC(C)=O)CCc1cc(OC)c(OC)c(OC)c13 [Lumicolchicine gamma] | 0.0307
CC(C)(O)[C@H]1O[C@H]2CC[C@@]3(C)[C@@](O)(CC[C@H]4Cc5c([nH]c6ccccc56)[C@@]43C)C2=CC1=O | 0.0216
C/C=C(/C)C(=O)O[C@H]1C(C)=C2[C@H]([C@@H]1OC(=O)CCCCCCC)[C@@](C)(OC(C)=O)C[C@H](OC(=O)CCC)[C@@]1(O)[C@H]2OC(=O)[C@@]1(C)O | 0.665
Cl.O[C@@H]1CCCC[C@H]1N1CCC(c2ccccc2)CC1 [L(-)-vesamicol hydrochloride] | 0.076
CC(C)N(CCC(C(N)=O)(c1ccccc1)c1ccccn1)C(C)C (stereo not drawn) [Disopyramide] | 0.0661
COc1cc2c(cc1O)[C@@H]1Cc3ccc(OC)c(O)c3CN1CC2 [Scoulerine] | 0.588
O.O.O.O=C1OC2(c3cc(Br)c([O-])cc3Oc3c2cc(Br)c([O-])[c]3[Hg][OH])c2ccccc21.[Na+].[Na+] (stereo not drawn) [Merbromin] | 0.957
CCCCC/C=C\C/C=C\C/C=C\C/C=C\CCCC(=O)NCc1ccc(O)c(OC)c1 [Arvanil] | 0.144
CC[C@@]1(O)C(=O)OCc2c1cc1n(c2=O)Cc2cc3ccccc3nc2-1 [Camptothecine (S,+)] | 0.321

SMILES | fraction of GFP-LC3-positive cells
OC[C@H]1O[C@@H](n2cnc3cc(Cl)c(Cl)cc32)C(O)[C@H]1O (stereo partly drawn) | 0.0687
C=C1[C@@H](O)C2O[C@@]3(CCC2O[C@@H]1C(O)C[C@H](C)C1O[C@@]2(CCCCO2)CC[C@H]1C)CC[C@@H](/C=C/[C@@H](C)[C@@H]1CC(C)=C[C@@]2(O[C@H](C[C@@](C)(O)C(=O)O)CCC2O)O1)O3 (stereo partly drawn) [okadaic acid] | 0.831
CCN1C[C@]2(COC)CC[C@H](O)[C@]34C1[C@H](C[C@H]23)[C@@]1(O)C[C@H](OC)[C@H]2C[C@@H]4[C@@H]1[C@H]2OC(C)=O [Condelphine] | 0.043
O=C(O)/C=C\C(=O)O.O=C(O)/C=C\C(=O)O.c1ccc2nc(N3CCNCC3)ccc2c1 [Quipazine dimaleate salt] | 0.041
C[C@H]1CCC/C=C/C2C[C@H](O)C[C@H]2[C@H](O)/C=C/C(=O)O1 (stereo partly drawn) [brefeldin A] | 0.0802
C=C1[C@@H](C)[C@H]2[C@H](Cc3ccccc3)NC(=O)[C@]23[C@H](OC(C)=O)/C=C/[C@](C)(O)C(=O)[C@@H](C)C/C=C/[C@H]3[C@@H]1O [cytochalasin D] | 0.411
CCCC[C@@H](C)[C@@H](OC(=O)C[C@@H](CC(=O)O)C(=O)O)[C@H](C[C@@H](C)C[C@H](O)CCCC[C@@H](O)C[C@H](O)[C@H](C)N)OC(=O)C[C@H](CC(=O)O)C(=O)O [Fumonisin B1] | 0.0462
CCN1C[C@]2(C)CC[C@H](O)[C@]34C1[C@H](C[C@H]23)[C@@]1(O)C[C@H](OC)[C@H]2C[C@@H]4[C@@H]1C2O (stereo partly drawn) [Karakoline] | 0.0388
CNc1ccc2oc(C[C@@H]3OC4(CC[C@@H]3C)O[C@H](C(C)C(=O)c3ccc[nH]3)[C@H](C)C[C@H]4C)nc2c1C(=O)O (stereo partly drawn) | 0.276
C=C(C)[C@H]1O[C@H]2CC[C@@]3(C)[C@@](O)(CC[C@H]4[C@@H]5OC(C)(C)[C@H]6C[C@@H]7C(=C)Cc8c(Cl)cc9[nH]c(c5c9c8[C@@]76O)[C@@]43C)[C@]23O[C@@H]3[C@H]1O | 0.667
CN1C2CCCC1CC(=O)C2.Cl [Pseudopelletierine hydrochloride] | 0.111
CN[C@@H]1C[C@H]2O[C@@](C)([C@@H]1OC)n1c3ccccc3c3c4c(c5c6ccccc6n2c5c31)C(=O)NC4 [staurosporine] | 0.542
CCCCCCCCCCCCCCCCOC[C@H](COP(=O)([O-])OCC[N+](C)(C)C)OC(C)=O | 0.0259
CCCCCC1OC1C/C=C\CCCCCCCC(=O)O (stereo not drawn) [Leukotoxin B (12,13-EODE)] | 0.0763
CCCCCC1OC1C/C=C\CCCCCCCC(=O)O (stereo not drawn) | 0.062
Cc1nccc2c1[nH]c1ccccc12.Cl [Harmane hydrochloride] | 0.0738
Cc1c2ccncc2c(C)c2c1[nH]c1ccccc12 [Ellipticine] | 0.984
O=C1C=C2C=C[C@@H]3CC2(O1)[C@H]1CCCCN31 [Securinine] | 0.0519
CC(C)(C)NCC(O)c1cc(Cl)c(N)c(Cl)c1.Cl (stereo not drawn) [Clenbuterol hydrochloride] | 0.0519
CC[C@@H](CO)NC(=O)[C@@H]1C=C2c3cccc4[nH]cc(c34)C[C@H]2N(C)C1.O=C(O)/C=C\C(=O)O [Methylergometrine maleate] | 0.0308

SMILES | fraction of GFP-LC3-positive cells
CC1=CC(=O)C2=C(C)C[C@H](O)[C@@H]3[C@H](OC(=O)[C@H]3C)[C@@H]12.O [Austricine] | 0.0585
Clc1ccc(C2CC3CCC2N3)cn1 (racemic) [epibatidine (+/-)] | 0.0633
N#CC(C#N)=NNc1ccc(OC(F)(F)F)cc1 | 0.918
C[C@@H]1O[C@@H](O[C@@H]2C=C3CCC4C(CC[C@]5(C)[C@@H](c6ccc(=O)oc6)CC[C@]45O)[C@@]3(C)CC2)[C@H](O)[C@H](O)[C@H]1O (stereo partly drawn) [Proscillaridin A] | 0.0563
CN1CCC2=C[C@H](O)[C@H]3OC(=O)c4cc5c(cc4[C@H]3[C@@H]21)OCO5 [Hippeastrine hydrobromide] | 0.0629
CN1Cc2c(ccc3c2OCO3)[C@@H]2[C@H]1c1cc3c(cc1C[C@@H]2O)OCO3.O [Chelidonine (+)] | 0.593
CN1CCc2cc3c(cc2[C@H]1[C@@H]1OC(=O)c2c1ccc1c2OCO1)OCO3 [Bicuculline (+)] | 0.0481
CCCCCC[C@H]1C(=O)O[C@H](C)C(NC(=O)c2cccc(NC=O)c2O)C(=O)O[C@@H](C)[C@@H]1OC(=O)CC(C)C (stereo partly drawn) [Antimycin A] | 0.0705
CC/C=C\C[C@@H](/C=C/C=C\C/C=C\C/C=C\CCCC(=O)O)OO | 0.0447
C/C1=C/C(=O)O[C@@H]2C[C@@H](CC[C@H](C)/C=C\CC1)O[C@@](O)([C@@H]1CSC(=O)N1)C2 [Latrunculin B] | 0.94
COC1=CC(=O)OC(/C=C/c2ccccc2)C1 (racemic) [Kavain (+/-)] | 0.0407
O=c1[nH]c2ccccc2n1C1CCN(CCCC(c2ccc(F)cc2)c2ccc(F)cc2)CC1 [Pimozide] | 0.0546
COc1ccc2c(c1OC)CN1CCc3cc4c(cc3C1C2)OCO4 (stereo not drawn) [(d,l)-Tetrahydroberberine] | 0.0361
COc1cc([C@@H]2c3cc4c(cc3[C@H](O)[C@H]3COC(=O)[C@H]23)OCO4)cc(OC)c1OC [Podophyllotoxin] | 0.682
COc1ccc2c(c1OC)C(=O)O[C@@H]2[C@H]1c2cc3c(cc2CCN1C)OCO3.Cl [Hydrastine hydrochloride] | 0.0565
CCCCC/C=C\C/C=C\C/C=C\C/C=C\CCCC(=O)NCCO [Anandamide (20:4, n-6)] | 0.0367
CCCCC/C=C\C/C=C\C/C=C\C/C=C\CCCC(=O)NCCO | 0.0573
COC(=O)[C@@]1(O)C[C@@H]2O[C@@]1(C)n1c3ccccc3c3c4c(c5c6ccccc6n2c5c31)C(=O)NC4 | 0.16
